Sampled rows, rich in hits. Any-hit rate of the full collection: about 2.6%.
hERG WT inh: KCNH2 (human, wildtype) channel inhibition; activity change, % at 1.84 µM; U2OS, BacMam KCNH2, thallium flux FluxOr; stronger effect = lower value; AID 720551; 340,000 tested, 0.37% active; Q12809;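 active = maximum activity change below -70%; inconclusive = maximum activity change between -70% and -50%; inactive = maximum activity change above -50%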; also: % is scaled to controls: 0 for no effect and ±100 for the full control effect
Target sequence (Q12809 whole entry, looked up): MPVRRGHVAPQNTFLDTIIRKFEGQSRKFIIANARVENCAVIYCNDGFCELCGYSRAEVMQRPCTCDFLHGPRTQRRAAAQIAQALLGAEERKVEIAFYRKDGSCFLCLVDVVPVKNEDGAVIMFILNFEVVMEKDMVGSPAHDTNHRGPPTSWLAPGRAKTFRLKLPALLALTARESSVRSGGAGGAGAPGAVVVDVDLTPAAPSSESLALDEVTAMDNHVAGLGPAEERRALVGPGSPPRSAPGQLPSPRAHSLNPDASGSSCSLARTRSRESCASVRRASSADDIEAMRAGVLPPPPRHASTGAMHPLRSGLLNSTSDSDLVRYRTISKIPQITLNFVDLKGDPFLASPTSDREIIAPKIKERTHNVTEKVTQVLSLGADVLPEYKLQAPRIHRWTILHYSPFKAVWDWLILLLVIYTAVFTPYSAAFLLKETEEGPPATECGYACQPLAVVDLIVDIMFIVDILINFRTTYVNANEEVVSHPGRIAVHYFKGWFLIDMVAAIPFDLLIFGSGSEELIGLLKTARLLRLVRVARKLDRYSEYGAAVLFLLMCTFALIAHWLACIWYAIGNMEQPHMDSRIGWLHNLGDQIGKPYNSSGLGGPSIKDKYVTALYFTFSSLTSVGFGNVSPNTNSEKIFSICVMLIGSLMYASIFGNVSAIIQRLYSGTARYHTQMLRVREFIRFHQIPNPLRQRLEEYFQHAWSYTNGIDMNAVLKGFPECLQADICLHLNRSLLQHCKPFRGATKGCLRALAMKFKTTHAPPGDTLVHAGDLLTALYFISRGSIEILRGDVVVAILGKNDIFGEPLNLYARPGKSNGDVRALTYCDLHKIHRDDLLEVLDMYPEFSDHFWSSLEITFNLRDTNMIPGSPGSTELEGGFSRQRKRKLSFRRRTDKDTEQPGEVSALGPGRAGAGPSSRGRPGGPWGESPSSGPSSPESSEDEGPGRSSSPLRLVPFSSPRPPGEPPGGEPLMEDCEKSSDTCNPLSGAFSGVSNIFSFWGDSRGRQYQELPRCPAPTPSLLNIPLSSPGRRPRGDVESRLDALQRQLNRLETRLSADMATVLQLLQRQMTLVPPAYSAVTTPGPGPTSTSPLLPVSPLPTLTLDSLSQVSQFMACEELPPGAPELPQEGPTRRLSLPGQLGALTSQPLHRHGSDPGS
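U2OS cells were transduced with wild-type KCNH2 virus (2.03 x 10^8 / mL) for 4 h at room temperature, then cultured overnight at 37 C. Thallium flux was read with FluxOr dye. Rate constants were normalized to DMSO controls.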
ClpP mod: qHTS Assay for Activators of ClpP; ATP-dependent Clp protease proteolytic subunit (Bacillus subtilis (strain 168)), P80244; purified B. subtilis ClpP, FRET peptide cleavage, 20 min; Potency, µM (highest dose often 57.5 µM), for the others: top-dose activity change, negative = active; 340,000 tested, 1.9% active; active = well fitted falling curve with a large enough effect; inconclusive = small, poorly fitted or top-dose-only effect; inactive = no such curve, though single readings can be large or run the other way; also: potency is read from the fitted curve at half-maximal effect; the source files actives as falling curves though it sought activators and does not explain the sign; nearly all actives have a fitted effect of over 65% in size
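FRET quenching reversal measured ClpP activation: 10 microg/mL B. subtilis ClpP at pH 8 with the FRET-FV decapeptide, read at 430 nm after 320 nm excitation. The 20-min minus 0-min signal was scaled between DMSO/no-enzyme wells and ADEP (5.8 microM final).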
p53 reactivator: re-activators of mutant p53; H1299 p53-A138V BP100-luciferase reporter, luminescence, 24 h; Potency, µM (highest dose often 92.2 µM), for inactives: top-dose activity change, positive = activation, most hits filed as activators; 320,000 tested, 0.063% active; AID 504706; active = well fitted activation curve with a large enough effect; inconclusive = small, poorly fitted or top-dose-only effect; inactive = no such curve, though single readings can be large or run the other way; also: potency is read from the fitted curve at half-maximal effect; % of control where 0% means no effect; nearly all actives have a fitted effect of over 45% in size
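H1299 (p53-null), stable ts p53-A138V + BP100-Luc; 1000 cells/well, Opti-MEM/10% FBS; cpd 4 pt, 1:5; 24 h, 37 deg C, 5% CO2; detection reagent 10 min RT; luminescence.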
KCNH2 3.1 inh: KCNH2 3.1 (human) potassium channel inhibition | U2OS KCNH2 3.1, thallium flux FluxOr; stronger effect = lower value | activity change, % (tested at about 1.8 µM) | 340,000 tested, 0.95% active | AID 720553;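 active = maximum activity change below -70%; inconclusive = maximum activity change from -70% to -50%; inactive = maximum activity change above -50%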;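 also: thallium influx rate constant from kinetic fluorescence after stimulation buffer; % is scaled to controls: 0 for no effect and ±100 for the full control effect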
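Measured as rate of thallium-driven FluxOr signal in transduced U2OS cells carrying the 3.1 channel, read kinetically for 2 min upon stimulation; values are rate constants scaled to DMSO control wells.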
TRPV1 potentiator: human TRPV1 potentiation. 320,000 tested, 0.02% active. TRPV1-expressing cells, Fluo-8 calcium influx, capsaicin EC20 potentiation. AID 540277. potentiation, % at 8.33 µM. Q8NER1; in the data active = potentiation above about 80%; inconclusive = between about 30% and that limit; also: 0% is about no effect
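Fluo-8 calcium influx in TRPV1-expressing cells, kinetic read (ex 480/em 520 nm). Compound added and read 3 min for agonist activity, followed by capsaicin at EC20 final and 2 min further read for enhancement.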
TRPV1 agonist: agonists of human vanilloid receptor 1 (TRPV1); TRPV1-expressing cells, Fluo-8 calcium influx, agonist mode; activation, % at 8.33 µM; 320,000 tested, 0.19% active; in the data active = activation above about 80%; inconclusive = between about 30% and that limit; also: 0% is about no effect
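TRPV1-expressing cells were cultured overnight at 35.5C and loaded with Fluo-8 calcium dye for 40 to 90 min at room temperature. After a 10 s baseline, compound was added and calcium influx was read kinetically for 3 min (ex 480/em 520 nm).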
Active calls of the source: *; ? = inconclusive; . = no result given; ! = not confirmed by another sample.

SMILES	hERG WT inh	ClpP mod	p53 reactivator	KCNH2 3.1 inh	TRPV1 potentiator	TRPV1 agonist
O=C(Nc1cccc(Cl)c1)N1CCSc2ccccc21	.	0.3%	.	.	.	.
CCC(C)[C@H](NC(=O)OC(C)(C)C)C(=O)N/N=C/c1ccc2cc(OC)ccc2n1 (some centres not stated)	-3.6	?	6.3%	-3.4	7.0	-0.3
Cc1cccc(N2C(=O)CC(Sc3nc(-c4ccccc4)c4cc(Cl)ccc4n3)C2=O)c1 (configuration not stated)	1.5	28.2µM*	14.0%	3.9	9.5	1.7
CCn1c(SCC(N)=O)nnc1-c1ccc(S(=O)(=O)N2CCN(C)CC2)cc1	2.6	31.6µM*	2.3%	-4.1	3.5	2.6
CCOC(=O)C1=C(C)N=C2SC(C)C(=O)N2C1c1ccc(C(=O)OC)cc1 (configuration not stated)	6.0	-0.2%	-17.8%	18.9	-7.4	16.1
COc1cccc(/C=C/C(=O)c2c(O)cc(C)oc2=O)c1O	8.5	-0.3%	?	-4.2	5.1	4.3
Cc1ccc(C(C)C)c(OCC(O)CN2CCc3ccccc3C2)c1 (configuration not stated)	-112.9*	.	-14.6%	0.6	-13.2	14.2
C#Cc1ccc(CN2CCN(CCc3ccccc3)C(CCO)C2)cc1 (configuration not stated)	11.7	-0.6%	11.6%	-73.5*	0.0	2.3
CCCn1c(=O)[nH]c(=O)c2c1nc(-c1ccc3c(c1)OCCO3)n2CCN1CCOCC1	-11.2	31.6µM*	-26.0%	1.8	1.7	-0.8
O=C(CNC(=O)c1ccco1)Nc1cc(Cl)ccc1N1CCOCC1	11.4	28.2µM*	4.2%	22.3	6.5	6.1
Cc1ccc(OCC(=O)N(Cc2ccccc2)C2CCS(=O)(=O)C2)c([N+](=O)[O-])n1 (configuration not stated)	-5.2	-1.9%	-7.6%	0.1	-12.9	-0.4
O=C(NCCc1nc2ccccc2[nH]1)/C(=C/c1ccc2c(c1)OCO2)NC(=O)c1ccccc1Cl	?	-0.9%	1.8%	-76.8*	-7.2	23.8
Cc1ccc(NC(=O)c2nc[nH]c2C(=O)N2CCC(C)CC2)cc1	1.5	-0.4%	-1.3%	-134.2*	2.1	15.9
N=C(N)SCCc1cccc(CCSC(=N)N)c1	-7.1	1.6%	.	15.5	.	.
COc1ccc(N2CCN(CC(O)COC(c3ccc(F)cc3)c3ccc(F)cc3)CC2)cc1 (configuration not stated)	-82.3*	-1.7%	-0.5%	-119.3*	26.2	-3.3
CC(=O)Nc1c(S(=O)(=O)c2ccccc2)c2nc3ccccc3nc2n1Cc1ccccc1	7.0	15.8µM*	0.5%	3.3	-0.8	8.0
Cc1ccc(-c2nnc(Nc3ccc(C(=O)N(C)C)cc3)c3ccccc23)cc1S(=O)(=O)N(C)C	.	-1.5%	.	.	.	.
O=C(CN1CCN(S(=O)(=O)c2ccc(Br)cc2)CC1)Nc1ccc(F)cc1F	7.7	-17.0%	12.3%	-92.0*	-36.6	-0.4
CCS(=O)(=O)Nc1c(C(=O)OC)[nH]c2ccccc12	-2.2	-28.0%	3.2%	-7.0	5.9	-2.6
COc1ccccc1C1Nc2ccccc2NC2=C1C(=O)CC(C)(C)C2 (configuration not stated)	-129.1*	-0.1%	.	-193.9*	5.8	-5.2
COc1cc2[nH]c(=O)n(Cc3ccc(C(=O)N4CCC(N5CCCCC5)CC4)cc3)c(=O)c2cc1OC	-4.3	5.0%	10.3%	10.5	13.3	-3.8
COc1ccc(-c2oc(=O)c3cc(OC)c(OC)cc3c2-c2cc(F)cc(OC)c2)cc1	2.8	20µM*	2.3%	8.2	-3.8	0.6
O=C(O)/C=C/c1ccc2ccccc2c1	.	4.0%	.	.	.	.
COc1ccc(NC(=O)c2cccc(N3CCCS3(=O)=O)c2)c(OC)c1	.	1.3%	.	.	.	.
O=C(/C=C/c1ccc(N2CCC(c3ccccc3)=N2)cc1)c1ccccc1	-73.7*	-1.7%	?	.	12.8	22.8
SMILES	hERG WT inh	ClpP mod	p53 reactivator	KCNH2 3.1 inh	TRPV1 potentiator	TRPV1 agonist
CCOc1ccc(CN2CCN(Cc3cnn(CC)c3C)CC2CCO)cc1 (configuration not stated)	6.2	-1.8%	0.5%	2.2	-7.8	5.7
O=C(Cc1ccc(F)cc1)Nc1cccc(-c2ccc3nncn3n2)c1	-0.3	.	-2.2%	-1.7	13.8	-1.0
Cc1ccc(-c2cnc(C(O)c3cccc(Cl)c3)[nH]2)cc1 (configuration not stated)	.	1.4%	.	.	.	.
CCOc1ccc(-n2cc(-c3ccccc3)c3c(NCCc4ccccc4)ncnc32)cc1	.	25.1µM*	.	.	.	.
COc1cc2nc(Nc3cccc(F)c3)nc(N)c2cc1OC	-2.5	31.6µM*!	7.7%	-2.7	12.1	-0.9
CN1CCN(/N=C/c2ccc(N(c3ccccc3)c3ccccc3)cc2)CC1	19.6	-0.5%	-4.4%	-72.4*	-10.6	1.3
CC(Oc1ccccc1)c1ccnc2nc(/N=C/N(C)C)nn12 (configuration not stated)	-16.8	28.2µM*	-28.7%	-8.5	-0.5	-0.7
O=C(N[C@@H]1CC[C@@H](CCNC(=O)C2CCOCC2)O[C@@H]1CO)c1ccncc1	.	-2.2%	.	.	.	.
CC1CCN(C2=NC(=O)/C(=C/c3cccc(O)c3)S2)CC1	-18.8	0.0%	9.8%	13.5	-25.6	?
COc1ccc(S(=O)(=O)N2CCCCC2)cc1C(=O)N1CCCC1	-70.1*	0.1%	3.4%	-11.2	-2.4	0.4
CCCCS(=O)c1c(O)c2ccccc2[nH]c1=O (configuration not stated)	4.7	-3.2%	16.0%	4.0	6.7	1.6
O=C1NC2=C(CCc3ccccc32)C(c2ccc(Br)cc2)N1 (configuration not stated)	-1.7	28.2µM*	6.7%	-14.1	1.1	-9.2
Cc1ccc(C(c2nnnn2Cc2cccs2)N2CCN(Cc3ccc4c(c3)OCO4)CC2)cc1 (configuration not stated)	-109.8*	-1.2%	5.4%	-95.1*	15.8	1.9
COC(=O)c1ccc(-n2c(C)cc(-c3csc(NC(=O)c4ccc(S(=O)(=O)N(C)C)cc4)n3)c2C)cc1	-5.2	0.6%	-3.5%	2.8	0.5	2.8
COc1cccc(CN(C)C(=O)C2CC(=O)N(c3ccc4c(c3)OCCO4)C2)c1 (configuration not stated)	-2.1	14.1µM*	-3.5%	10.9	3.4	1.3
O=c1c2cnn(-c3ccc(Cl)cc3)c2ncn1Cc1ccc(Cl)cc1Cl	.	-10.2%	.	.	.	.
N#Cc1cccnc1N1CCN(C(=O)c2ccccc2)CC1	-19.8	3.2%	6.0%	-7.5	-8.0	-0.4
Cc1ccccc1CCN1CCCC(CN(C)C(=O)C(=O)c2ccco2)C1 (configuration not stated)	-1.7	-1.6%	-5.6%	-89.7*	-2.1	-0.5
Cc1ccc(-n2nc(C)c3c(C(=O)NCc4ccccc4)cc(C4CC4)nc32)cc1	.	-12.8%	.	.	.	.
CCOc1ccc(-n2nc(CO)c(C(=O)NCc3ccc(Cl)cc3)n2)cc1	.	7.08µM*	.	.	.	.
COc1cccc(C2c3[nH]c4ccccc4c3C[C@H]3C(=O)N(CCCOC(C)C)CC(=O)N23)c1 (some centres not stated)	3.6	0.1%	-2.5%	-156.3*	6.5	2.8

High-throughput results from PubChem BioAssay.
